Reference: the supplement of paper PMC10849652
Targets with a hit are over-represented here; the source holds about 8,800 in all. About 0.5% of all pairs of compound and target were hits.

Experiments:
Assay in all cases: log2 fold change, soluble protein after heating vs DMSO (PISA); higher = thermal stabilisation; K562 lysate, 10 uM; active = over 0.2 and 3.5 SD of the protein, either way, in both replicates (recomputed)
[1] = compound: C1=CC=C(C=C1)[C@H](COC2=CC3=C(C=C2)NC(=O)N3)NC(=O)C4=CC=CN(C4=O)CC5=CC(=C(C=C5)F)F
Procedure, shortened: (§1)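 The values are log-two fold changes in thermal stability compared with solvent controls and come from duplicates. They were obtained by TMTpro 16plex LC-MS/MS, with channel sums equalised, on the supernatant after 21,000xg for 90 min. That supernatant came from crude K562 extract at 1 mg/mL protein treated with 10 μM compound for 30 min, heated for 3 min across 48°C-58°C, pooled and brought to 0.5% NP-40 at 4°C.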

[2] = compound: CC1=C(SC2=C1C(=N[C@H](C3=NN=C(N32)C)CC(=O)N)C4=CC=C(C=C4)Cl)C
Procedure, shortened: as §1

[3] = compound: CC1=C2C(=CC=C1)N=C(N(C2=O)C3=CC=CC=C3C)CN4C=NC5=C(N=CN=C54)N
Procedure, shortened: as §1

[4] = compound: Cc1sc2c(c1C)C(c1ccc(Cl)cc1)=N[C@@H](CC(=O)OC(C)(C)C)c1nnc(C)n1-2
Procedure, shortened: as §1

[5] = compound: c1ccc([C@@H]2C[C@H]2NC2CCNCC2)cc1
Procedure, shortened: as §1

Measured: log2 fold change

TNPO3 (UniProt Q9Y5L0)
inactive: [1] -0.024 | [2] 0.07 | [3] -0.003 | [4] 0.009 | [5] -0.029

TDRD3 isoform 3 (UniProt Q9H7E2)
inactive: [1] 0.082 | [2] 0.037 | [3] 0.027 | [4] 0.065 | [5] -0.01

TMOD1 (UniProt P28289)
inactive: [1] -0.003 | [2] 0.021 | [3] 0.043 | [4] 0.017 | [5] 0.002

UCHL5 (UniProt Q5LJA9)
inactive: [1] 0.002 | [2] -0.059 | [3] -0.022 | [4] -0.251 | [5] 0.133

UBAP2 (UniProt Q5T6F2)
inactive: [1] -0.019 | [2] -0.003 | [3] -0.008 | [4] -0.022 | [5] -0.119

TPM4 isoform 2 (UniProt P67936)
inactive: [1] -0.059 | [2] -0.012 | [3] 0.02 | [4] 0.053 | [5] 0.1

TTI2 (UniProt Q6NXR4)
inactive: [1] -0.044 | [2] 0.009 | [3] 0.033 | [4] -0.035 | [5] 0.024

TELO2 (UniProt Q9Y4R8)
UniProt Q9Y4R8, sequence (Q9Y4R8 whole entry, looked up): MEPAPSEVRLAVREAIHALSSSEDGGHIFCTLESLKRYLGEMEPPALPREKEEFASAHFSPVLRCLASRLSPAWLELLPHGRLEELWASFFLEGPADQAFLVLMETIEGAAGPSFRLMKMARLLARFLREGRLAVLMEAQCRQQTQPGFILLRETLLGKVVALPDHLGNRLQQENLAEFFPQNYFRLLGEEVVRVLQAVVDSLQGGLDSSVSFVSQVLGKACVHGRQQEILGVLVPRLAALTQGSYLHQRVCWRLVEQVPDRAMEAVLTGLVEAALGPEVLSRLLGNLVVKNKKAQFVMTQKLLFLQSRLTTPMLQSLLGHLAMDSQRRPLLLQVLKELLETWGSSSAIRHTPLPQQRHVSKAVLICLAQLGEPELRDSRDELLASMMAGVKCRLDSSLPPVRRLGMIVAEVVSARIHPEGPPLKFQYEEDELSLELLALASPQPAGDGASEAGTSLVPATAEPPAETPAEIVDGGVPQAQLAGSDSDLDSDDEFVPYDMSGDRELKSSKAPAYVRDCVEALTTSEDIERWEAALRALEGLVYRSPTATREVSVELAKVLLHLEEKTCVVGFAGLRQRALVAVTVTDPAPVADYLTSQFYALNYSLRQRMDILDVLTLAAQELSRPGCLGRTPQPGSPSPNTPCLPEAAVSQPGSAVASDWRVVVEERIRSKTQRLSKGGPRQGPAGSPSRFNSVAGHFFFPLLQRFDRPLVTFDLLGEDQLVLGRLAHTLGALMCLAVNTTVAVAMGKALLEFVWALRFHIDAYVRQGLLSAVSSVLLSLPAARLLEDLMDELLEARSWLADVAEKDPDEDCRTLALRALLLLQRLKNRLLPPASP
inactive: [1] -0.073 | [2] -0.012 | [3] -0.019 | [4] 0.056 | [5] 0.025

TBC1D23 (UniProt Q9NUY8)
UniProt Q9NUY8, sequence (Q9NUY8 whole entry, looked up): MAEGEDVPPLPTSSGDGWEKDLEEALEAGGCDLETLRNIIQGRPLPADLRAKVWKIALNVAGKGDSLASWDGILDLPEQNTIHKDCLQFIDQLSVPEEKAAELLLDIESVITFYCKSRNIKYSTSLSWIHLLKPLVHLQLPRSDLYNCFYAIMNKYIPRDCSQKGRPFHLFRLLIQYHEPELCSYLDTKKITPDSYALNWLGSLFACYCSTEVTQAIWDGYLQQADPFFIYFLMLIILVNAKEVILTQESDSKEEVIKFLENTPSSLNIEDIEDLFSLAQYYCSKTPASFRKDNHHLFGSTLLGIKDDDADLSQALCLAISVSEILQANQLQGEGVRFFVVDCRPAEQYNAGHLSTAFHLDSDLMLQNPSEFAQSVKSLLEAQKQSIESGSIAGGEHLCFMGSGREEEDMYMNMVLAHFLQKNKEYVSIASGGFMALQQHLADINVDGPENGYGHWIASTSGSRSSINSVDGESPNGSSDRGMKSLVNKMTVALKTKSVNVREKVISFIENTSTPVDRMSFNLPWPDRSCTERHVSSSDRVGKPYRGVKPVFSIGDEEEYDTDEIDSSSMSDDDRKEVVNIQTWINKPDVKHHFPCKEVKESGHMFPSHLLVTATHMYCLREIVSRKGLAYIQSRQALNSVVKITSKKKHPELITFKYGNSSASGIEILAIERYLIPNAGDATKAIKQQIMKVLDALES
inactive: [1] 0.007 | [2] 0.01 | [3] -0.017 | [4] 0.016 | [5] -0.024

TK1 (UniProt K7ERV3)
inactive: [1] -0.044 | [2] 0.007 | [3] -0.017 | [4] -0.002 | [5] -0.037

TMEM263 (UniProt Q8WUH6)
inactive: [1] -0.286 | [2] -0.048 | [3] 0.211 | [4] -0.138 | [5] -0.073

UBR4 (UniProt Q5T4S7)
inactive: [1] -0.012 | [2] -0.008 | [3] 0.012 | [4] 0.012 | [5] -0.003

TUBB1 (UniProt Q9H4B7)
inactive: [1] -0.005 | [2] 0.019 | [3] 0.008 | [4] 0.063 | [5] 0.087

TRIM23 (UniProt P36406)
inactive: [1] 0.036 | [2] -0.05 | [3] 0.052 | [4] 0.034 | [5] -0.275

TRNAU1AP (UniProt Q9NX07)
UniProt Q9NX07, sequence (Q9NX07 whole entry, looked up): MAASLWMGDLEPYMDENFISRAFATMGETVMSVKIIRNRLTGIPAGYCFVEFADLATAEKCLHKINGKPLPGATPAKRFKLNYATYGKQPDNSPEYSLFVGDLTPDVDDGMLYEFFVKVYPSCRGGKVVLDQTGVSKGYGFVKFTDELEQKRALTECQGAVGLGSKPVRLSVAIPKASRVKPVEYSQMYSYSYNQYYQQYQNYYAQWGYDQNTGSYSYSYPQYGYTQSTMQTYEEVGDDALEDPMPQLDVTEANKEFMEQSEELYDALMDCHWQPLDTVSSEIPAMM
inactive: [1] -0.068 | [2] -0.008 | [3] 0.195 | [4] -0.025 | [5] -0.048

UCHL5 isoform 3 (UniProt Q9Y5K5)
inactive: [1] -0.001 | [2] 0.033 | [3] 0.01 | [4] 0.015 | [5] 0.029

THOC5 (UniProt Q13769)
inactive: [1] 0.026 | [2] 0.048 | [3] 0.016 | [4] -0.01 | [5] 0.006

TOE1 (UniProt Q96GM8)
inactive: [1] 0.063 | [2] -0.01 | [3] 0.03 | [4] 0.032 | [5] 0.01

TBL3 (UniProt Q12788)
UniProt Q12788, sequence (Q12788 whole entry, looked up): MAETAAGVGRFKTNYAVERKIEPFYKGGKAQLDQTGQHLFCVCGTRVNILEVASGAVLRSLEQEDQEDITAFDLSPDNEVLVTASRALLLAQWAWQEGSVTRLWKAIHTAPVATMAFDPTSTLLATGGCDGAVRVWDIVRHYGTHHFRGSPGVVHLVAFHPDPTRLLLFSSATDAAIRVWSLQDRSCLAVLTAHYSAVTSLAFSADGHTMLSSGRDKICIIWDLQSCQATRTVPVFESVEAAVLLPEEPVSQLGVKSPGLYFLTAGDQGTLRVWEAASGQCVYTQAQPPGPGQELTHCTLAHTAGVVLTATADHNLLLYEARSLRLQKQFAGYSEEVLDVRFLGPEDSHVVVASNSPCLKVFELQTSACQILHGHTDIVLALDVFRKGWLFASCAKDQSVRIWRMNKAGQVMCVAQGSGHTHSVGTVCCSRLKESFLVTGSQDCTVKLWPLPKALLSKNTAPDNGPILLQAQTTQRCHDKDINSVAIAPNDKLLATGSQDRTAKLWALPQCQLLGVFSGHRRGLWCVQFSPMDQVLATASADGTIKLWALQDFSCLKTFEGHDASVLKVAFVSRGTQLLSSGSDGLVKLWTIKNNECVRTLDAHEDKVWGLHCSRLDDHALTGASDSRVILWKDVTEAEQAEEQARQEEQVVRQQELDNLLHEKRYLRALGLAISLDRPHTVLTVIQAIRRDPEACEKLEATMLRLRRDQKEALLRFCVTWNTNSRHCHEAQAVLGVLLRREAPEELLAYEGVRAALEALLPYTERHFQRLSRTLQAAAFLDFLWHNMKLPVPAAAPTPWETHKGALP
inactive: [1] 0.024 | [2] 0.003 | [3] -0.014 | [4] -0.014 | [5] 0.014

TPM3 (UniProt P06753)
inactive: [1] -0.018 | [2] 0.008 | [3] -0.018 | [4] 0.015 | [5] 0.057

TBC1D20 isoform 3 (UniProt Q96BZ9)
inactive: [1] -0.08 | [2] -0.07 | [3] 0.005 | [4] -0.007 | [5] 0.015

TMEM97 (UniProt Q5BJF2)
inactive: [1] 0.048 | [2] 0.015 | [3] -0.016 | [4] -0.081 | [5] -0.153

UBAP2L isoform 5 (UniProt Q14157)
inactive: [1] -0.047 | [2] 0.049 | [3] -0.022 | [4] 0.029 | [5] -0.004

TBRG4 (UniProt Q969Z0)
inactive: [1] -0.071 | [2] 0.024 | [3] 0.018 | [4] 0.052 | [5] 0.094

UBE3C (UniProt Q15386)
UniProt Q15386, sequence (Q15386 whole entry, looked up): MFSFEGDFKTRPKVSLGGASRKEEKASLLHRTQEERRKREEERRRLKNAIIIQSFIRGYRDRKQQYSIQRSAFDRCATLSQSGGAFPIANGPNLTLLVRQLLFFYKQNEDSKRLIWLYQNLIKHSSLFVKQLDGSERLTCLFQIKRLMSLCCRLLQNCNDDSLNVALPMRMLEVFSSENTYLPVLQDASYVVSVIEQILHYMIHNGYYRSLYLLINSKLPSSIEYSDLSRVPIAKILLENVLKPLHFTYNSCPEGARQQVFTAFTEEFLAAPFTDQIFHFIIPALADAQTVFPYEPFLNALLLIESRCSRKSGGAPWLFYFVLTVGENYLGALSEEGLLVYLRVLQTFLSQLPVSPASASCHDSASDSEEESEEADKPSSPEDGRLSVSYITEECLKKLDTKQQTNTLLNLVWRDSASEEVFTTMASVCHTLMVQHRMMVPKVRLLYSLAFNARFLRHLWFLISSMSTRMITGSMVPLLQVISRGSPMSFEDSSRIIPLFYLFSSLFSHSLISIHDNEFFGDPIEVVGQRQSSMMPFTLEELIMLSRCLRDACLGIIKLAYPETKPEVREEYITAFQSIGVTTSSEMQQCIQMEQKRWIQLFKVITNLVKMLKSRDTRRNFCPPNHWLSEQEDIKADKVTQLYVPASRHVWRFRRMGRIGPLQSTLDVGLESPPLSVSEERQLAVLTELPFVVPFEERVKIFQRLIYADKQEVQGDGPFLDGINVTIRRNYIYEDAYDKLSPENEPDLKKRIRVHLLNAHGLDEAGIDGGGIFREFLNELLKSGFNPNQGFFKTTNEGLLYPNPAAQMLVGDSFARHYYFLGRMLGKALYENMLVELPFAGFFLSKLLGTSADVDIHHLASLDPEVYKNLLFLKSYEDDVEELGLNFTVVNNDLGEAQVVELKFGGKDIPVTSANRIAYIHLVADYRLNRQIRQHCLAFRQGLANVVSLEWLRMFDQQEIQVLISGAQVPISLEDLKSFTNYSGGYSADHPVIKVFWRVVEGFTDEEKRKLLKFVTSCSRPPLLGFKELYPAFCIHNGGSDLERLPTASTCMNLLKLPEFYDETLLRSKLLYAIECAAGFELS
inactive: [1] -0.027 | [2] -0.04 | [3] 0.127 | [4] 0.066 | [5] 0.039

TRIM44 (UniProt Q96DX7)
inactive: [1] 0.096 | [2] -0.126 | [3] -0.061 | [4] -0.031 | [5] 0.083

TMEM70 (UniProt Q9BUB7)
inactive: [1] -0.029 | [2] 0.045 | [3] 0.021 | [4] 0.013 | [5] -0.083

TUBGCP5 (UniProt Q96RT8)
inactive: [1] -0.209 | [2] 0.088 | [3] 0.039 | [4] -0.093 | [5] 0.071

TRIM65 (UniProt Q6PJ69)
inactive: [1] 0.051 | [2] -0.085 | [3] -0.016 | [4] 0.012 | [5] 0.039

TXNRD2 (UniProt Q9NNW7)
inactive: [1] 0.023 | [2] -0.015 | [3] -0.048 | [4] -0.042 | [5] 0.006

TJP1 (UniProt G3V1L9)
inactive: [1] -0.025 | [2] -0.014 | [3] 0.127 | [4] 0.009 | [5] -0.007

TRAPPC9 isoform 2 (UniProt Q96Q05)
inactive: [1] 0.001 | [2] 0.05 | [3] 0 | [4] 0.055 | [5] -0.042

TUBAL3 (UniProt A6NHL2)
inactive: [1] -0.034 | [2] -0.051 | [3] 0.045 | [4] -0.189 | [5] -0.255

UFM1 (UniProt P61960)
UniProt P61960, sequence (P61960 whole entry, looked up): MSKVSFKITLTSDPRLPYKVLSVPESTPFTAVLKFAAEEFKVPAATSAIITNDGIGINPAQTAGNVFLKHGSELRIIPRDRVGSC
inactive: [1] 0.015 | [2] -0.085 | [3] -0.103 | [4] -0.019 | [5] 0.297

UBTF (UniProt P17480)
inactive: [1] -0.031 | [2] 0.028 | [3] -0.012 | [4] 0.007 | [5] 0.069

TBCE (UniProt Q15813)
inactive: [1] 0.008 | [2] -0.027 | [3] 0.014 | [4] 0.008 | [5] 0.015

TTI1 (UniProt O43156)
inactive: [1] -0.004 | [2] -0.011 | [3] -0.004 | [4] 0.034 | [5] 0.051

TTMP isoform 3 (UniProt Q5BVD1)
inactive: [1] -0.051 | [2] 0.091 | [3] 0.135 | [4] -0.148 | [5] -0.498

THAP9 (UniProt Q9H5L6)
UniProt Q9H5L6, sequence (Q9H5L6 whole entry, looked up): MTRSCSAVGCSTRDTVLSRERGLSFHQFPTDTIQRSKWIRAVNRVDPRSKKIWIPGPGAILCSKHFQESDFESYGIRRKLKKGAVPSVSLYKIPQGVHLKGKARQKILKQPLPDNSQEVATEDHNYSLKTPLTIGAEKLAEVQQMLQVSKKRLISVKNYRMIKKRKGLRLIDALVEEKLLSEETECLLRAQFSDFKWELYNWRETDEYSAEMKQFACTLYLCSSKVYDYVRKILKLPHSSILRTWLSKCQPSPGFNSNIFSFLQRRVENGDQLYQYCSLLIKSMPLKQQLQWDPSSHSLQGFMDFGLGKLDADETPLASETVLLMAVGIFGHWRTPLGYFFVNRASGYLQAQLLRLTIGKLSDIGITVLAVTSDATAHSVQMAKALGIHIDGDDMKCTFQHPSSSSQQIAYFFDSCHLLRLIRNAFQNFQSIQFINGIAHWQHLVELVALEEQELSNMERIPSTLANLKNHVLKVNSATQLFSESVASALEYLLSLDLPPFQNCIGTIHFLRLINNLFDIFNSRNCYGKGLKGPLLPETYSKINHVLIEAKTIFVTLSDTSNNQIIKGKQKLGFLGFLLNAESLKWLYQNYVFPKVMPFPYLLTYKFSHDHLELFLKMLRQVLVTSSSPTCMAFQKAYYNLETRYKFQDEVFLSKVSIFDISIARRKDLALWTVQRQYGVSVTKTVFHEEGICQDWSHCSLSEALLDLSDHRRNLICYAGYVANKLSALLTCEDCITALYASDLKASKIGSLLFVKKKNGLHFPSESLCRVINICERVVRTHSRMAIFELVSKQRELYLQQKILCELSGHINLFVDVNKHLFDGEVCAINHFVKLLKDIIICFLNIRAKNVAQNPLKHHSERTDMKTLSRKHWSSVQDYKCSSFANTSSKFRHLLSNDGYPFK
inactive: [1] 0.024 | [2] 0.039 | [3] 0.165 | [4] -0.194 | [5] -0.284

TRIM33 isoform 2 (UniProt Q9UPN9)
inactive: [1] 0.003 | [2] 0.009 | [3] 0.022 | [4] 0.011 | [5] 0.005

TFPI (UniProt P10646)
inactive: [1] 0.053 | [2] -0.116 | [3] -0.16 | [5] 0.269

TEX30 (UniProt Q5JUR7)
UniProt Q5JUR7, sequence (Q5JUR7 whole entry, looked up): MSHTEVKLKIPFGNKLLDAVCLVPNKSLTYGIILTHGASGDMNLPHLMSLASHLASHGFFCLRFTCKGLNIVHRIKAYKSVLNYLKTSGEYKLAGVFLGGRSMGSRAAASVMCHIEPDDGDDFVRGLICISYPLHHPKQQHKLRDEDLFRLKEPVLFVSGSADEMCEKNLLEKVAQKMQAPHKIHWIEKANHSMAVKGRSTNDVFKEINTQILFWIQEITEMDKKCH
inactive: [1] -0.074 | [2] 0.066 | [3] -0.006 | [4] -0.1 | [5] -0.038
